Several values for one entry are separate records, joined by “and”; a condition that tells them apart may be missing. Equal entries are not always repeated. Results filed as inconclusive are left out. Activity calls are given as the source filed them. How the source made its calls: active means hit-call score of the fitted dose curve at least 0.9, where 1 is the maximum; inconclusive means response in the unintended direction; inactive means score below 0.9.
Assays:
[1] = system: chicken Androgen Receptor (AR), gene 422165; test: ATG_chAR_XSP1: Attagene TRANS-FACTORIAL Multi-Species (XSP1) HepG2 Assay for chicken Androgen Receptor (AR) (AID 2283768)
In short: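 Reporter mRNA read by RT-PCR with fluorescent labelling and capillary electrophoresis 24 h after chemical dosing of transiently transfected HepG2 cells. Chicken AR-Gal4 chimera, partially stimulated with 3 nM 6-alpha-fluorotestosterone; activity fitted upward relative to DMSO.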

[2] = system: zebrafish Androgen Receptor (AR), gene 100005148; test: ATG_zfAR_XSP1: Attagene TRANS-FACTORIAL Multi-Species (XSP1) HepG2 Assay for zebrafish Androgen Receptor (AR) (AID 2283771)
In short: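 Gain-of-signal versus DMSO was measured as reporter transcripts quantified by RT-PCR, fluorescent labelling and capillary electrophoresis after 24 h chemical exposure. The cells were HepG2 expressing a chimeric zebrafish AR-GAL4, co-stimulated with 3 nM 6-alpha-fluorotestosterone.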

[3] = target: zebrafish Estrogen Receptor (ESR1), esr1 (gene 259252) (UniProt P57717); test: ATG_zfER1_XSP1: Attagene TRANS-FACTORIAL Multi-Species (XSP1) HepG2 Assay for zebrafish Estrogen Receptor (ESR1) (AID 2283772)
In short: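 Readout: fluorescent reporter mRNA, RT-PCR plus FAM labelling, HpaI digest, capillary electrophoresis; gain-of-signal fit vs DMSO. HepG2, transient multi-reporter TRANS (NR-GAL4 chimera), 24 h chemical exposure, 3 nM 6-alpha-fluorotestosterone co-added.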

[4] = system: zebrafish Estrogen Receptor (ESR2B), gene 317733; test: ATG_zfER2b_XSP1: Attagene TRANS-FACTORIAL Multi-Species (XSP1) HepG2 Assay for zebrafish Estrogen Receptor (ESR2B) (AID 2283773)
In short: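 Multiplexed TRANS format in transfected HepG2 liver cells, chimeric NR-Gal4 from zebrafish ESR2B. 24 h dosing; medium contains 3 nM 6-alpha-fluorotestosterone. mRNA induction by RT-PCR/CE, positive direction vs DMSO.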

[5] = system: frog Estrogen Receptor (ESR2), gene 100174814; test: ATG_frER2_XSP1: Attagene TRANS-FACTORIAL Multi-Species (XSP1) HepG2 Assay for frog Estrogen Receptor (ESR2) (AID 2283774)
In short: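 HepG2, transient MRTU transfection (GAL4-UAS reporters, exogenous NR-Gal4 chimeras); 24 h compound exposure; 3 nM 6α-fluorotestosterone co-added; total RNA → RT-PCR → 6-FAM primer extension → HpaI → CE. Positive direction vs DMSO.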

[6] = system: zebrafish Estrogen Receptor (ESR2A), gene 317734; test: ATG_zfER2a_XSP1: Attagene TRANS-FACTORIAL Multi-Species (XSP1) HepG2 Assay for zebrafish Estrogen Receptor (ESR2A) (AID 2283778)
In short: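 Transient transfection of HepG2 (human liver) with MRTU constructs; chemical dosing for 24 h; medium contained 3 nM 6-alpha-fluorotestosterone to partly stimulate AR. RT-PCR/CE fluorescence of reporter transcripts; positive direction vs DMSO.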

[7] = target: Estrogen receptor (Homo sapiens) (UniProt P03372); test: ATG_hERa_XSP1: Attagene TRANS-FACTORIAL Multi-Species (XSP1) HepG2 Assay for human Estrogen Receptor (ESR1) (AID 2283780)
In short: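 Reporter transcripts from multiplexed GAL4-UAS units driven by NR-Gal4 chimeras in transiently transfected HepG2 were measured by RT-PCR with capillary electrophoresis 24 h post-dose, with 3 nM 6-alpha-fluorotestosterone present; gain-of-signal relative to DMSO.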

[8] = target: Estrogen receptor beta (Homo sapiens) (UniProt Q92731); test: ATG_hERb_XSP1: Attagene TRANS-FACTORIAL Multi-Species (XSP1) HepG2 Assay for human Estrogen Receptor (ESR2) (AID 2283788)
In short: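 Transient MRTU transfection of HepG2; ERβ–GAL4 TRANS format; 24 h dosing; 3 nM 6α-fluorotestosterone co-added; RNA → RT-PCR → 6-FAM primer extension → CE; activity vs DMSO.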

[9] = target: GAL4 Transcription Factor (Internal Marker), GAL4 (gene 855828) (UniProt P04386); test: ATG_GAL4_XSP1: Attagene TRANS-FACTORIAL Multi-Species (XSP1) HepG2 Assay for GAL4 Transcription Factor (Internal Marker) (AID 2283789)
In short: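 This background-control endpoint measures GAL4-driven reporter mRNA via RT-PCR and capillary electrophoresis of labelled fragments. Transiently transfected HepG2 cells were treated 24 h, with 3 nM 6-alpha-fluorotestosterone included, and gain-of-signal was fitted against DMSO.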

[10] = ACEA_ER_AUC_viability: ACEA Biosciences xCELLigence Real-Time Cell Analysis on Estrogen Receptor Agonism for Viability (AID 2283782);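 further: hit means loss of impedance signal meaning reduced cell growth or viability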
In short: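 Read-out: real-time electrical impedance (RT-CES) area under curve, loss of signal taken as reduced viability, normalized to DMSO baseline. T-47D cells, charcoal-stripped serum medium, compounds up to 100 uM final, continuous exposure, 80 h.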

[11] = ACEA_AR_agonist_AUC_viability: ACEA Biosciences xCELLigence Real-Time Cell Analysis on Androgen Receptor Agonism for Viability (AID 2283775);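 on AC50: viability read 80 hours after compound addition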
In short: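 Viability endpoint from xCELLigence impedance in 22Rv1 prostate cells at 80 h. Eight-point series, 100 uM maximum final.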

[12] = ACEA_AR_antagonist_AUC_viability: ACEA Biosciences xCELLigence Real-Time Cell Analysis on Androgen Receptor Antagonism for Viability (AID 2283776);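 further: 22Rv1 human prostate cancer cells growing on impedance electrode plates; area under impedance growth curve at 80 h after dosing as viability; hits lower the growth signal relative to DMSO meaning cytotoxicity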
In short: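 Impedance read-out (RT-CES): area under growth curve at 80 h post-dose, loss of signal scored vs DMSO baseline. 22Rv1 cells; 8-pt 1:4 series, top 100 uM final, ≤0.5% DMSO; biological duplicate.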

AR (gene 367) [13] = target: AR (gene 367) (UniProt P10275); test: ACEA_AR_antagonist_80hr: ACEA Biosciences xCELLigence Real-Time Cell Analysis on Androgen Receptor Antagonism for Proliferation (AID 2283787);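 further: 22Rv1 human prostate cancer cells with growth followed by electrical impedance; hits lower the impedance growth signal relative to DMSO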
In short: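 Measures real-time proliferation of 22Rv1 prostate cancer cells by electrode impedance at 80 hours after dosing. Test articles ran at eight concentrations (1:4 steps, top 100 uM final) in biological duplicate.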

AR (gene 367) [14] = target: AR (gene 367) (UniProt P10275); test: ACEA_AR_agonist_80hr: ACEA Biosciences xCELLigence Real-Time Cell Analysis on Androgen Receptor Agonism for Proliferation (AID 2283783);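 further: hits increase impedance growth signal above DMSO baseline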
In short: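 Impedance (RT-CES) growth signal at 80 h post-dose; 22Rv1 cells, 8-pt 1:4 series, top 100 uM final, DMSO ≤0.5%; duplicate plates; gain-of-signal fit relative to DMSO baseline.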

Sequence of AR (gene 367) (P10275 whole entry, looked up): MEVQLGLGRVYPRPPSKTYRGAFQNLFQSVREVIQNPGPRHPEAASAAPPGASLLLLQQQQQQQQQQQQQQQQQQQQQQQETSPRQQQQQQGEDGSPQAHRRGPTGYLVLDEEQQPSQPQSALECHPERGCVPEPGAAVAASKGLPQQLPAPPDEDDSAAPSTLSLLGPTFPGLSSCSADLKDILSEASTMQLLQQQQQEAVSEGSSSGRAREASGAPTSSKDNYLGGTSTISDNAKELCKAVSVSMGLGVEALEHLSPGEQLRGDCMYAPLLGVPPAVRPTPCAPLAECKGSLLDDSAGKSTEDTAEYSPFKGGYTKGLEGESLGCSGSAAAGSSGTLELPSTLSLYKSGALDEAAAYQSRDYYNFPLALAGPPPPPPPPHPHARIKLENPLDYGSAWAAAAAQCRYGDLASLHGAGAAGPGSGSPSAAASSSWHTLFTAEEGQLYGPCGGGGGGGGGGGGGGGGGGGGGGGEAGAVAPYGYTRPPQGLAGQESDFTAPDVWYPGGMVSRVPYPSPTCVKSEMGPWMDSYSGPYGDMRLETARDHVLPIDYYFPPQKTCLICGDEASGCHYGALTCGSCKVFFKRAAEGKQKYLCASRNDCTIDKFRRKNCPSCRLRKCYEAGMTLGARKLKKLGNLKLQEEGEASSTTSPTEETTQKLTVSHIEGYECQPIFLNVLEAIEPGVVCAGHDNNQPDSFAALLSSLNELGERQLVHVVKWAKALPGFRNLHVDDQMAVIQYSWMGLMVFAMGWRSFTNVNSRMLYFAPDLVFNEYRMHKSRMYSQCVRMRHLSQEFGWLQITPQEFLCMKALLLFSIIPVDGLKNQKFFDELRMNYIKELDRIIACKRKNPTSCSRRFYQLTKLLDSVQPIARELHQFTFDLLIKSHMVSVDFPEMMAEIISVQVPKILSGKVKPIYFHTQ
Sequence of zebrafish Estrogen Receptor (ESR1), esr1 (gene 259252) (P57717 whole entry, looked up, the tested form may be a part): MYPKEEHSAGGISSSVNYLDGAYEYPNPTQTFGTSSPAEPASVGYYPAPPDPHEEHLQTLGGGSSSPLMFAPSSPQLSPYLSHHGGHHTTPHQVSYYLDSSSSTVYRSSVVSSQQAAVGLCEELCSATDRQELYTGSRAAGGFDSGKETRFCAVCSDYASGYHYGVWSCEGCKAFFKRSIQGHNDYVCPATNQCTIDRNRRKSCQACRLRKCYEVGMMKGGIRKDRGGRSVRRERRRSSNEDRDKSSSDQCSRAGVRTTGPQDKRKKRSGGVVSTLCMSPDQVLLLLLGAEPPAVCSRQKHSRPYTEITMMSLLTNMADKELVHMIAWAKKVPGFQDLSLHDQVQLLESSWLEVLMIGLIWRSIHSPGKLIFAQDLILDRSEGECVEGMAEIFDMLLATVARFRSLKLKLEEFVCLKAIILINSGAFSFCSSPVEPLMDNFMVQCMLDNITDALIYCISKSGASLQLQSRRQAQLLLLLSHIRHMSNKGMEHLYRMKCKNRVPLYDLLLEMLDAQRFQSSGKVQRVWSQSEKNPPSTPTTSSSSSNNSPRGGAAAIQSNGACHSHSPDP
Sequence of Estrogen receptor beta (Homo sapiens) (Q92731 whole entry, looked up, the tested form may be a part): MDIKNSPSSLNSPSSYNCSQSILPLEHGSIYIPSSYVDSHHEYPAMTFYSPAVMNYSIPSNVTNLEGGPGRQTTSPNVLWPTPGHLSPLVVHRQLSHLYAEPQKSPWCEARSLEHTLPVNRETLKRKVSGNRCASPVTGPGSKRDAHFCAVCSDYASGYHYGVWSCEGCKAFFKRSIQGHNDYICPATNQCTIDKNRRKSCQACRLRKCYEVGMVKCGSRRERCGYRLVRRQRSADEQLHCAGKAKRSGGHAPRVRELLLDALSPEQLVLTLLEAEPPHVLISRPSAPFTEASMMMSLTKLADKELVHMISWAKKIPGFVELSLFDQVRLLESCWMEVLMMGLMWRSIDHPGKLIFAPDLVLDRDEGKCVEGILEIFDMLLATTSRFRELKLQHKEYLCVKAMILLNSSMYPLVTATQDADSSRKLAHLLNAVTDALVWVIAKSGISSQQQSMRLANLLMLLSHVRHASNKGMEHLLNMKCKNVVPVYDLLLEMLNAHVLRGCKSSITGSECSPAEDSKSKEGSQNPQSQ
Sequence of Estrogen receptor (Homo sapiens) (P03372 whole entry, looked up, the tested form may be a part): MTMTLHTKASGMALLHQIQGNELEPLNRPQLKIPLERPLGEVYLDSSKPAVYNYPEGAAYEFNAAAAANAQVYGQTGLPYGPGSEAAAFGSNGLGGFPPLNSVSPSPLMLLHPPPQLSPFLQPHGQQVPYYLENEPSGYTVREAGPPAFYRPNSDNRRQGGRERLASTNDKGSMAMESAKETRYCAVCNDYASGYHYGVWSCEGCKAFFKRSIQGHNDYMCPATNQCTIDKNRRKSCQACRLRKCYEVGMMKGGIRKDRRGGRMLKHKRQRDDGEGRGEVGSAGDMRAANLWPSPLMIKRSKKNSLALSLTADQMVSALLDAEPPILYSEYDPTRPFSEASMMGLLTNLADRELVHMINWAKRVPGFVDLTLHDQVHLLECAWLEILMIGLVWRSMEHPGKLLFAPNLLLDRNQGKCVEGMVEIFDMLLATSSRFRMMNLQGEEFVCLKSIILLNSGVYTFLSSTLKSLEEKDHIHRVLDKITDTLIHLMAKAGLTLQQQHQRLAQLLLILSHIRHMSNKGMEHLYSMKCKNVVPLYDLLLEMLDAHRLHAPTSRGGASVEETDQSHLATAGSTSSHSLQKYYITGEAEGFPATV
Sequence of GAL4 Transcription Factor (Internal Marker), GAL4 (gene 855828) (P04386 whole entry, looked up, the tested form may be a part): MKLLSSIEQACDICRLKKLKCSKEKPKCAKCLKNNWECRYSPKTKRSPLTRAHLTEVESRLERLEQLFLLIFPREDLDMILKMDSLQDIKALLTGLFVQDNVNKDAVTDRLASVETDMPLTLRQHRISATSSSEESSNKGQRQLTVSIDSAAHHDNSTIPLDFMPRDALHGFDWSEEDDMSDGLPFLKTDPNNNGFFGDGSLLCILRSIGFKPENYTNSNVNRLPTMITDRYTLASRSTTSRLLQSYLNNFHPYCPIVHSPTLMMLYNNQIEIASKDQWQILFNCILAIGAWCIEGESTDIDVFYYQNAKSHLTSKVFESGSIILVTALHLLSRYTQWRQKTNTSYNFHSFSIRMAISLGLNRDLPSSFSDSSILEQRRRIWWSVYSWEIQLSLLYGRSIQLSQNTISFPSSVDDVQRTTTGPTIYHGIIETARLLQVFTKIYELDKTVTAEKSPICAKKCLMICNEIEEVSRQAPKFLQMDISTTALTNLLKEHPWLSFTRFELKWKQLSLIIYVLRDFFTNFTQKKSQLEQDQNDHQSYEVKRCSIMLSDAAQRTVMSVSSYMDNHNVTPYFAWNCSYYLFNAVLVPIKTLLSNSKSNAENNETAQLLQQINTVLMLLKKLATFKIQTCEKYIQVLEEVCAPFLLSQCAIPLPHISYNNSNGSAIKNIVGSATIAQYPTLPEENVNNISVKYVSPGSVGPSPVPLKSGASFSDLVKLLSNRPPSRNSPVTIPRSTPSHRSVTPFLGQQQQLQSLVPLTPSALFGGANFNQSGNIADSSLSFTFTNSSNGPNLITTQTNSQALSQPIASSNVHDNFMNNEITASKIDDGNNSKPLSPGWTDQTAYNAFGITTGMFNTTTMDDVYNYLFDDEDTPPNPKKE

SMILES: CC[C@H](c1ccc(O)cc1)[C@@H](CC)c1ccc(O)cc1
- outcome [1]: inactive
- outcome [2]: inactive
- AC50 [3]: 0.114 nM (active)
- AC50 [4]: 6.57e-05 µM (active)
- AC50 [5]: 0.101 nM (active)
- AC50 [6]: 0.0552 nM (active)
- AC50 [7]: 3.92e-05 µM (active)
- AC50 [8]: 0.0626 nM (active)
- outcome [9]: inactive

SMILES: CCC(C)(C)C1CCC(O)CC1 (configuration not stated)
- outcome [2]: inactive
- outcome [3]: inactive
- AC50 [4]: 10 µM (active)
- outcome [5]: inactive
- outcome [6]: inactive
- AC50 [7]: 10 µM (active)

SMILES: Cc1oc(-c2ccccc2)nc1CCOc1ccc(C[C@H](Nc2ccccc2C(=O)c2ccccc2)C(=O)O)cc1
- outcome [8]: inactive

SMILES: NCC(F)(F)C(F)(F)C(F)(F)C(F)(F)C(F)(F)C(F)(F)C(F)(F)F
- outcome [10]: inactive

SMILES: c1ccc2c(c1)ccc1ccccc12
- AC50 [11]: 50 µM (active)
- AC50 [12]: 50 µM (active)
- outcome [10]: inactive
- AC50 (AR (gene 367) [13]): 50 µM (active)

SMILES: CN1CCC[C@H]1c1cccnc1
- outcome [11]: inactive
- outcome [12]: inactive
- outcome [10]: inactive

SMILES: OCCC(F)(F)C(F)(F)C(F)(F)C(F)(F)C(F)(F)C(F)(F)C(F)(F)C(F)(F)F
- outcome [11]: inactive
- outcome [12]: inactive
- outcome [10]: inactive
- outcome (AR (gene 367) [13]): inactive

SMILES: OC1CCC(C2CCCCC2)CC1 (configuration not stated)
- AC50 [11]: 81.3 µM (active)
- AC50 [12]: 50 µM (active)
- AC50 [10]: 83 µM (active) and 84.8 µM (active) and 86.7 µM (active)

SMILES: CC(O)C(=O)O (configuration not stated)
- outcome [11]: inactive
- outcome [10]: inactive

SMILES: OC1CCCCC1
- outcome [11]: inactive
- outcome [12]: inactive

SMILES: CC(C)CCCCCCOC(=O)CCCCC(=O)OCCCCCCC(C)C
- outcome [11]: inactive
- outcome [12]: inactive

SMILES: O=[N+]([O-])c1ccc(O)cc1
- outcome [11]: inactive
- outcome [12]: inactive
- outcome [10]: inactive

SMILES: O=C(/C=C/c1ccc(O)cc1)CC(=O)/C=C/c1ccc(O)cc1
- AC50 [11]: 62.8 µM (active)
- AC50 [12]: 28.4 µM (active)
- outcome [10]: inactive
- outcome (AR (gene 367) [14]): inactive
- AC50 (AR (gene 367) [13]): 29.9 µM (active)

SMILES: C=C(C)C(=O)OCCC(F)(F)C(F)(F)C(F)(F)C(F)(F)C(F)(F)C(F)(F)F
- outcome [11]: inactive
- outcome [12]: inactive
- outcome [10]: inactive

SMILES: FC(F)(I)C(F)(F)C(F)(F)C(F)(F)C(F)(F)C(F)(F)I
- AC50 [10]: 45 µM (active)

SMILES: COc1cc(CCC(=O)CC(=O)CCc2ccc(O)c(OC)c2)ccc1O
- AC50 [11]: 68.5 µM (active)
- AC50 [12]: 61.8 µM (active)
- outcome [10]: inactive
- outcome (AR (gene 367) [14]): inactive
- AC50 (AR (gene 367) [13]): 74.6 µM (active)

SMILES: CCc1nn(C2CCCCC2)c2cc(C3(C#N)CCC(C(=O)O)CC3)ccc12 (configuration not stated)
- outcome [12]: inactive

SMILES: CCCCCCCCOC(=O)CCCCCCCCC(=O)OCCCCCCCC
- outcome [11]: inactive
- outcome [12]: inactive

SMILES: c1ccc2c(c1)Cc1ccccc1-2
- outcome [11]: inactive
- outcome [12]: inactive
- outcome [10]: inactive

SMILES: O=C(O)Cc1cc(I)c(Oc2cc(I)c(O)c(I)c2)c(I)c1
- AC50 [11]: 51.7 µM (active)
- AC50 [12]: 46.6 µM (active)
- outcome [10]: inactive

SMILES: CCCCC[C@H](O)CC(=O)CCc1ccc(O)c(OC)c1
- outcome [10]: inactive
- outcome (AR (gene 367) [14]): inactive

SMILES: O=C1OC2(c3ccccc31)c1cc(Br)c(O)c(Br)c1Oc1c2cc(Br)c(O)c1Br
- outcome [11]: inactive
- outcome [10]: inactive

SMILES: OCCC(F)(F)C(F)(F)C(F)(F)C(F)(F)C(F)(F)C(F)(F)F
- outcome [11]: inactive
- outcome [10]: inactive

SMILES: COC(=O)CCCCC(=O)OC
- outcome [11]: inactive
- outcome [12]: inactive

SMILES: NC(=O)N1C(=O)C(C(=O)c2cc(Cl)cs2)c2cc(F)c(Cl)cc21 (configuration not stated)
- outcome [11]: inactive
- outcome [12]: inactive
- AC50 [10]: 87.5 µM (active)
- outcome (AR (gene 367) [13]): inactive

SMILES: CC(C)(C)CC(C)(C)c1ccc(O)c(-n2nc3ccccc3n2)c1
- AC50 [11]: 90.1 µM (active)
- AC50 [12]: 82.8 µM (active)
- AC50 [10]: 21.6 µM (active)

SMILES: CCCCCCCCC(=O)O
- outcome [11]: inactive
- outcome [12]: inactive

SMILES: CC(O)CO (configuration not stated)
- outcome [11]: inactive
- AC50 [12]: 11.9 µM (active)
- outcome [10]: inactive

SMILES: CCCCCCCCCCCCCCCS(=O)(=O)Oc1ccccc1
- outcome [11]: inactive
- outcome [12]: inactive

SMILES: CC(=O)CC(C)(C)O
- outcome [11]: inactive
- outcome [12]: inactive
- outcome (AR (gene 367) [13]): inactive

SMILES: ClC1=C(Cl)C(Cl)(Cl)C(Cl)=C1Cl
- AC50 [11]: 74.8 µM (active)
- AC50 [12]: 68 µM (active)
- AC50 [10]: 71.2 µM (active)

SMILES: CCCCCCC(=O)O
- outcome [12]: inactive
- outcome [10]: inactive

SMILES: Cc1cc(CCN2CCN(c3nsc4ccccc34)CC2)cc2c1NC(=O)CC2(C)C
- AC50 [11]: 9.03 µM (active)
- AC50 [12]: 21.4 µM (active)
- AC50 [10]: 18.2 µM (active)
- AC50 (AR (gene 367) [13]): 18.7 µM (active)

SMILES: C[C@@H]1C[C@H]2[C@@H]3CCC4=CC(=O)C=C[C@]4(C)[C@@]3(F)[C@@H](O)C[C@]2(C)[C@@]1(O)C(=O)COP(=O)(O)O
- outcome [12]: inactive
- outcome [10]: inactive

SMILES: CCc1ccc(CCOc2ccc(CC3SC(=O)NC3=O)cc2)nc1 (configuration not stated)
- AC50 [11]: 50 µM (active)
- AC50 [12]: 26.5 µM (active)
- outcome [10]: inactive

SMILES: CC(=O)NC1(c2cccc(F)c2)CCN(CC[C@@]2(c3ccc(Cl)c(Cl)c3)CN(c3ccccc3)C(=O)CO2)CC1
- AC50 [11]: 41.5 µM (active)
- AC50 [12]: 41.5 µM (active)
- AC50 [10]: 11.8 µM (active)

SMILES: CC[C@H](C)[C@@H](C(=O)O)n1sc2ccccc2c1=O
- outcome [12]: inactive

SMILES: CCCOc1sc(C(=O)N2CCC(c3cc(CN)ccc3F)CC2)c(C)c1Br
- AC50 [10]: 5.11 µM (active)

Reference: PubChem BioAssay (EPA / NIEHS)
